Compound activity deposited in PubChem by several laboratories.
MEKK3 PB1 HTS: raises or lowers MEK5 binding to the human MEKK3 PB1 domain; bead-based flow cytometry, Alexa488-MEK5 binding to MEKK3; actives lie on both sides; 0 = blocked by unlabeled MEK5, 100 = vehicle; AID 1529; Q99759; 290,000 tested, 1.4% active; binding response (% of control), % at 10 µM;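 active = binding response more than 3 SD above or below the average of its plate-row segment, actives on both sides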;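 also: Alexa488 bead fluorescence after subtracting the streptavidin-only scavenger bead signal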
Target sequence (Q99759 whole entry, looked up, the tested form may be a part): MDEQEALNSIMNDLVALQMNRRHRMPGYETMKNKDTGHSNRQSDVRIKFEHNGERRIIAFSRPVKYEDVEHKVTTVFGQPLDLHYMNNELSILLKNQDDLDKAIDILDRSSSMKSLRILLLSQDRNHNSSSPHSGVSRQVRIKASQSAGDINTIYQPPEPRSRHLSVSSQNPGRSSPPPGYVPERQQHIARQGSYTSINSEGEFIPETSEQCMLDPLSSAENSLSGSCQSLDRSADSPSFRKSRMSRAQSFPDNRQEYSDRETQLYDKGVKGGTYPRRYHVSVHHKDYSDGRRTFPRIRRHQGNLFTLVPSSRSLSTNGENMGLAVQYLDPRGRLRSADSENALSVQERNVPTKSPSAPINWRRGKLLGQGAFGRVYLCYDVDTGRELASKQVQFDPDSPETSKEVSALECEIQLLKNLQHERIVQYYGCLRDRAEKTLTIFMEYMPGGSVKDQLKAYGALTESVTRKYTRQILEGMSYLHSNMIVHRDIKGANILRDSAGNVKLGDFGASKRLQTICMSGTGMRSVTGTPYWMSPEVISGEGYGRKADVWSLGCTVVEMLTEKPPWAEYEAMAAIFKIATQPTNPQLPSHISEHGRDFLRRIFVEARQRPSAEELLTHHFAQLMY
MEKK2wt PB1 HTS: raises or lowers MEK5 binding to wildtype human MEKK2 PB1 domain | 290,000 tested, 1.1% active | bead flow cytometry, Alexa488-MEK5 binding to MEKK2 WT; actives lie on both sides | binding response (% of control), % at 10 µM | AID 1531 | Q9Y2U5; in the data active = binding response below about 67% or above about 130%
Pf gamet viab: inhibitors of late stage P. falciparum gametocyte viability | P. falciparum stage V gametocytes, ATP luminescence, 24 h | inhibition, % at 10.9 µM | 150,000 tested, 0.065% active | AID 743093;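 active = inhibition above the mean plus 3 SD of compounds within the control limits, set per campaign, cut at about 38% in these data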
MEKK2mut PB1 HTS: signal of MEK5 binding to mutant human MEKK2 PB1 domain. 290,000 tested, 0.35% active. percent response, % at 10 µM. bead flow cytometry, Alexa488-MEK5 binding to MEKK2 mutant; in the data active = percent response above about 24%, passing the limit was not always enough
Arbovirus inh: arbovirus infection inhibition; arbovirus infection cell-based antiviral screen; inhibition, % at 10 µM; 200,000 tested, 0.37% active; AID 1251; in the data active = inhibition above about 30%
MEKK2wt confirm: raises or lowers MEK5 binding to wildtype human MEKK2, retest | shares compounds with MEKK3 PB1 HTS | bead flow cytometry, Alexa488-MEK5 binding to MEKK2 WT; actives lie on both sides | binding response (% of control), % at 10 µM | 5,900 tested, 2.4% active | AID 1892; in the data active = binding response below about 16% or above about 210%; inactive = in between
MEKK2mut confirm: signal of MEK5 binding to mutant human MEKK2, retest; shares compounds with MEKK3 PB1 HTS; bead flow cytometry, Alexa488-MEK5 binding to MEKK2 mutant; percent response, % at 10 µM; 5,900 tested, 2% active; AID 1893; in the data active = percent response mostly above about 71%, no sharp cut-off; inactive = mostly below about 38%;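 also: higher means compound restores mutant binding toward wildtype level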
MEKK3-MEK5 inh: MEKK3-MEK5 PB1 inhibition, single concentration confirmation; shares compounds with MEKK3 PB1 HTS; bead flow cytometry, Alexa488-MEK5 binding to MEKK3; stronger effect = lower value; binding response (% of control), % at 10 µM; 5,900 tested, 1.8% active; AID 1894;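 active = binding response below 72% of control, or above a set upper limit, though filed actives all read lower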
Large screens that a line does not name were inactive (follow-up assays come after a bar, where shown); [ ] = dose if it differs, or a comment. Rows were chosen to be rich in hits. Some 2.4% of all compounds tested hit in one or more screens of this group.

CCC(c1nnnn1CCOC)N1CCN(Cc2ccccc2OC)CC1 (centres undefined)	MEKK2mut PB1 HTS 25 | MEKK2wt confirm inactive | MEKK2mut confirm inactive | MEKK3-MEK5 inh inactive
Cc1ccc(S(=O)(=O)N(C)C)cc1NC(=O)CCCNC(=O)c1ccc(Cl)cc1	none (no result: Pf gamet viab, Arbovirus inh)
CC(CN1CCCC1)OC(=O)C(c1ccccc1)c1ccccc1 (centres undefined)	none (no result: Arbovirus inh)
COCCN1CCn2c(nc3cc(NC(=O)c4cccs4)ccc32)C1	none (no result: Pf gamet viab)
CCOc1ccc(NC(=S)N(CCCN2CCCC2)Cc2cccn2Cc2ccc(Cl)cc2)cc1	MEKK2wt PB1 HTS 186 | MEKK2wt confirm inactive | MEKK2mut confirm inactive | MEKK3-MEK5 inh inactive
COc1cc(CN2CCNC(=O)C2CC(=O)N2CCCO2)cc(OC)c1 (centres undefined)	none
CCc1ccc(Nc2n[n+](-c3ccccc3)c(-c3ccc(OC)c(Br)c3)s2)cc1	MEKK2wt PB1 HTS 207, MEKK2mut PB1 HTS 41 (no result: Arbovirus inh) | MEKK2wt confirm inactive | MEKK2mut confirm 73 | MEKK3-MEK5 inh inactive
Cc1cc(=O)[nH]c(SC(C(=O)O)c2ccccc2)n1 (centres undefined)	none (no result: Pf gamet viab)
Cn1c(SCc2cccc([N+](=O)[O-])c2)nc2c(c1=O)SCC2	none
Cc1ccc(N2C(=O)N(c3ccc(C)cc3)C3CS(=O)(=O)CC32)cc1 (centres undefined)	none
COc1ccc([N+](=O)[O-])cc1/C=N/NC(=O)CNC(=O)C(c1ccccc1)c1ccccc1	MEKK3 PB1 HTS 165 | MEKK2wt confirm inactive | MEKK2mut confirm inactive | MEKK3-MEK5 inh inactive
Cc1c(Cl)ccc2sc(NC(=O)CN3C(=O)c4ccccc4C3=O)nc12	MEKK3 PB1 HTS 64[inhibitor] (no result: Pf gamet viab) | MEKK2wt confirm inactive | MEKK2mut confirm inactive | MEKK3-MEK5 inh inactive
CC(C)=CCN1CCN(Cc2cn[nH]c2C2CCCCC2)CC1CCO (centres undefined)	none (no result: Pf gamet viab)
c1ccc2c(N3CCCCC3)nc(N3CCCCC3)nc2c1	none (no result: MEKK3 PB1 HTS, MEKK2wt PB1 HTS, Pf gamet viab, MEKK2mut PB1 HTS)
CC(C)C[C@H](NC(=O)N1CCn2c1nc1ccccc12)C(=O)N[C@@H](Cc1ccccc1)C(=O)O	none (no result: Pf gamet viab, Arbovirus inh)
Cc1nc(NCc2ccc3c(c2)OCO3)c2oc3ccccc3c2n1	MEKK3 PB1 HTS 70[inhibitor] (no result: Pf gamet viab) | MEKK2wt confirm inactive | MEKK2mut confirm inactive | MEKK3-MEK5 inh inactive
C=CCSC1=C(C#N)C(c2ccccc2OCC)CC(=O)N1 (centres undefined)	MEKK3 PB1 HTS 0.0[inhibitor], MEKK2wt PB1 HTS -8.0[inhibitor] (no result: Pf gamet viab) | MEKK2wt confirm inactive | MEKK2mut confirm inactive | MEKK3-MEK5 inh inactive
Cc1ccsc1C1Nc2ccccc2-c2nc3ccccc3n21 (centres undefined)	none
CC1=NN(c2ccccc2)C(=O)/C1=C/C=C/c1ccccc1	MEKK3 PB1 HTS 129.0 | MEKK2wt confirm inactive | MEKK2mut confirm inactive | MEKK3-MEK5 inh inactive
CN(C)CCN(C(=O)c1cccc2ccccc12)c1nc2cc3c(cc2s1)OCO3	MEKK2wt PB1 HTS 137 (no result: Pf gamet viab, Arbovirus inh) | MEKK2wt confirm inactive | MEKK2mut confirm inactive | MEKK3-MEK5 inh inactive
O=C(OCC#CCSc1nnc(-c2cccc3ccccc23)o1)c1ccc2ccccc2c1	none (no result: MEKK3 PB1 HTS, MEKK2wt PB1 HTS, MEKK2mut PB1 HTS, Arbovirus inh)
N=c1n(CCN2CCCCC2)c2ccccc2n1CC(O)c1ccc(Cl)c(Cl)c1 (centres undefined)	MEKK2wt PB1 HTS 142 (no result: Pf gamet viab) | MEKK2wt confirm inactive | MEKK2mut confirm inactive | MEKK3-MEK5 inh inactive
CCNC(=O)NC(=O)C(C)On1nnc2ccc(S(=O)(=O)N(CC)CC)cc21 (centres undefined)	MEKK3 PB1 HTS 150 | MEKK2wt confirm inactive | MEKK2mut confirm inactive | MEKK3-MEK5 inh inactive
CCC1CCCCN1S(=O)(=O)c1ccc(C(=O)N(CCCN(C)C)c2nc3cc4c(cc3s2)OCO4)cc1 (centres undefined)	MEKK2wt PB1 HTS 156, MEKK2mut PB1 HTS 24 (no result: Pf gamet viab, Arbovirus inh) | MEKK2wt confirm inactive | MEKK2mut confirm inactive | MEKK3-MEK5 inh inactive
CN(C)CCCN(C(=O)c1ccc(S(=O)(=O)N(C)Cc2ccccc2)cc1)c1nc2cc3c(cc2s1)OCO3	MEKK2wt PB1 HTS 192, MEKK2mut PB1 HTS 41 (no result: Pf gamet viab, Arbovirus inh) | MEKK2wt confirm inactive | MEKK2mut confirm inactive | MEKK3-MEK5 inh inactive
c1csc(C2Nc3ccccc3-c3nc4ccccc4n32)c1 (centres undefined)	MEKK3 PB1 HTS 132 | MEKK2wt confirm inactive | MEKK2mut confirm inactive | MEKK3-MEK5 inh inactive
C=C(C)Cn1c(CCn2c3ccccc3c3ccccc32)n[nH]c1=S	MEKK3 PB1 HTS 134 (no result: Pf gamet viab) | MEKK2wt confirm inactive | MEKK2mut confirm inactive | MEKK3-MEK5 inh inactive
Cc1ccc(NC(=O)NCCCl)cc1S(=O)(=O)N1CCOCC1	none (no result: Arbovirus inh)
Cc1ccc(CN(Cc2cc3cccc(C)c3[nH]c2=O)C(=S)NCCCN(C)C)cc1	none
O=C(C[n+]1cccc(O)c1)Nc1ccc(Br)cc1	none
Cc1c(C=N)c(O)n(C)c(=O)c1C#N	none (no result: Arbovirus inh)
CC(C)(Oc1ccc(Cl)cc1)C(=O)NNC(=O)c1ccc(Br)o1	none (no result: Pf gamet viab, Arbovirus inh)
Cc1cc(C(=O)NNC(=S)NCC(C)C)cs1	MEKK3 PB1 HTS 75[inhibitor] (no result: Pf gamet viab) | MEKK2wt confirm inactive | MEKK2mut confirm inactive | MEKK3-MEK5 inh inactive
COCCCN1C(=O)c2[nH]nc(-c3ccccc3O)c2C1c1cccc(Cl)c1 (centres undefined)	none (no result: Pf gamet viab)
Cc1cc(=O)n2c3ccccc3n(CC(O)CN3CCN(CCO)CC3)c2c1C#N (centres undefined)	none
CCC1CCCCN1C(=O)c1cccc(S(=O)(=O)Nc2cc(C(F)(F)F)ccc2Cl)c1 (centres undefined)	none (no result: Pf gamet viab)
Cc1cc2nc(-c3ccc(SCC(=O)Nc4ccc(S(=O)(=O)N5CCCC5)cc4)nc3)[nH]c2cc1C	MEKK3 PB1 HTS 132 (no result: Pf gamet viab) | MEKK2wt confirm inactive | MEKK2mut confirm inactive | MEKK3-MEK5 inh inactive
Cc1cccc(NC(=S)N(CCCN2CCCC2)Cc2cccn2Cc2ccc(Cl)cc2)c1	MEKK2wt PB1 HTS 206, MEKK2mut PB1 HTS 65 | MEKK2wt confirm inactive | MEKK2mut confirm inactive | MEKK3-MEK5 inh inactive
COc1ccc(/C=C/C(=O)Nc2cc(S(=O)(=O)N3CCCCC3)ccc2N2CCCCC2)cc1OC	none
CCOc1ccc2nc(SCC(=O)NC(=O)NCc3ccco3)sc2c1	none
COCCn1c(SC(C)C(=O)Nc2ncc(Cl)cc2Cl)nc2ccccc21 (centres undefined)	Arbovirus inh 31
Cc1ccc(NC(=S)NCc2ccccc2)cc1S(=O)(=O)N1CCCCC1	none
Cc1ccccc1C(=O)Nc1ccnn1C1CCN(Cc2ccccn2)CC1	none (no result: Pf gamet viab, Arbovirus inh)
O=C(Nc1cccc(/C=C/c2ccccn2)c1)c1cc(Cl)ccn1	none (no result: Pf gamet viab, Arbovirus inh)
CCN1CCc2c(sc3c2c(NCc2ccco2)nc2nnnn23)C1	Arbovirus inh 33 (no result: Pf gamet viab)
Nc1ncnc2c1nc(Sc1ccc(Cl)cc1)n2[C@@H]1O[C@@H]2COP(=O)(O)O[C@H]2[C@H]1O	none (no result: Pf gamet viab, Arbovirus inh)
O=C(/C=C/c1ccccc1)Nc1cc(S(=O)(=O)N2CCOCC2)ccc1N1CCCC1	MEKK3 PB1 HTS 142 (no result: Pf gamet viab) | MEKK2wt confirm inactive | MEKK2mut confirm inactive | MEKK3-MEK5 inh inactive
